# ELG1 repair inh: inhibitors of ELG1-dependent DNA repair in HEK293T cells; HEK293T ELG1-luciferase reporter, luminescence, 16 h; DNA damage induced by 5-fluorouridine; 2.3% of 330,000 active; Potency, µM (highest dose often 46.1 µM), inactives show at the top dose activity change, negative = inhibition, usual class: inhibitors; AID 504467; also: potency is read from the fitted curve at half-maximal effect; nearly all actives have a fitted effect of over 55% in size
#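 In this reporter screen, reduction of luminescence relative to DMSO vehicle indicated activity. Compounds and 5-fluorouridine were added together to 2,000 cells per well, incubated for 16 hr at 37 °C, then developed with ONE-Glo.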
# IL1B secr inh: inflammasome signaling inhibition, IL-1 beta readout; THP-1 LPS/ATP IL-1B secretion, AlphaLISA, 16 h; hits give low values; activity change, % at 57.5 µM; 4.7% of 360,000 active; in the data active = activity change below about -50%; inconclusive = mostly about -30% to -49%
#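 THP-1 cells pretreated 1 hr with compounds (up to 57.5 uM final), then stimulated with LPS (250 ng/mL final) plus ATP (1.25 mM final); secreted IL-1B measured by AlphaLISA after 16 hr, decreased signal indicating inhibition.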
# HT1080NT lethal: kills 2HG-producing HT-1080-NT fibrosarcoma cells. HT-1080-NT fibrosarcoma viability, CellTiter-Glo ATP luminescence, 48 h. Potency, µM (series often up to 46.1 µM), for the others: top-dose activity, negative = less viability, usual class: cytotoxic. 1.6% of 360,000 active. AID 686970;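 also: NT is the 2HG producing partner of a matched IDH1 knockdown line; potency is read from the fitted curve at half-maximal effect; 0% = DMSO-treated cells and -100% = media-only wells without cells; nearly all actives have a fitted effect of over 55% in size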
#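 HT-1080-NT fibrosarcoma cells (2HG-overproducing), 750 cells/well in RPMI with 5% FBS, dosed after 2 h and incubated 48 h at 37C. CellTiter-Glo luminescence normalized to DMSO and no-cell wells; concentration-response curves fitted and classed.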
# TDP1 cell CPT: DT40-hTDP1 cell growth loss with CPT. chicken DT40 Tdp1-/-;hTDP1 cells + 20 nM CPT, ATP luminescence, 48 h. Potency, µM (titrated, usually from 46.2 µM), for inactives: at the top dose activity change, negative = growth inhibition, usual class: inhibitors. AID 686979. 12% of 420,000 active; also: potency is read from the fitted curve at half-maximal effect; nearly all actives have a fitted effect of over 55% in size
#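 Chicken DT40 Tdp1-/- cells stably complemented with human TDP1 were seeded at 400 cells/well in medium containing 20 nM camptothecin, exposed to pin-transferred compounds, and grown at 37 °C for at least 48 hr. Viability was read as ATP luminescence.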
# DT40 TDP1 no CPT: qHTS for Inhibitors of human tyrosyl-DNA phosphodiesterase 1 (TDP1): qHTS in cells in absence of CPT. Potency, µM (titrated, usually from 46.2 µM), without a hit: at the top dose activity change, negative = growth inhibition, most hits filed as inhibitors. DT40 Tdp1-/- hTDP1 cells, no CPT, ATP luminescence, 48 h. 15% of 420,000 active. AID 686978, 2013; also: potency is read from the fitted curve at half-maximal effect; nearly all actives have a fitted effect of over 55% in size
#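 A cellular qHTS used chicken DT40 cells lacking endogenous Tdp1 but carrying stably transfected human TDP1. Compounds were applied without camptothecin, and cell growth kinetics were judged by ATP-dependent luminescence after ≥48 hr.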
# HT1080 IDH1KD tx: toxicity to HT-1080 IDH1 knockdown cells (counter line) | HT-1080 IDH1 knockdown viability, ATP luminescence, 48 h | Potency, µM (titrated, usually from 46.1 µM), without a hit: at the highest dose activity, negative = toxicity, hits mostly cytotoxic | 2% of 360,000 active | AID 686971;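 also: potency is read from the fitted curve at half-maximal effect; 0% = DMSO wells and -100% = cell-free medium wells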
#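 HT-1080-IDH1KD cells (IDH1 knocked down), 750/well in RPMI with 5% FBS, treated with compound 48 h at 37 degrees C. Viability by CellTiter-Glo luminescence, normalised to DMSO and no-cell wells; concentration-response curves classed.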
# * marks the source's active call; other numbers are inactive results; ? = inconclusive; . = no result given. An excerpt weighted towards active compounds, which were near 19% of everything screened. Unless noted, calls follow the shape of the dose curve; as a rule, active = well fitted curve in the direction sought with a large enough effect; inconclusive = small, poorly fitted or top-dose-only effect, or another doubt; inactive = no such curve, though single readings can be large; an effect the other way counts as inactive or inconclusive. Unless noted, % is scaled to controls: 0 for no effect and ±100 for the full control effect.
SMILES,ELG1 repair inh,IL1B secr inh,HT1080NT lethal,TDP1 cell CPT,DT40 TDP1 no CPT,HT1080 IDH1KD tx
COc1ccc(N2CCN(c3cc(C)nc4nc(-c5ccc(C)cc5)nn34)CC2)cc1,.,.,.,-1%,-3%,.
CCc1nc2c(OCCn3cccc3)cccn2c1N(C=O)Cc1ccc(OC)cc1,.,-22,-25%,21µM*,?,-2%
Cc1nccc(-c2ccc(-n3cnc4ccccc43)cc2)n1,10µM*,-23,5%,?,?,2%
COc1ccc(-c2cn3c(n2)sc2cc(C(=O)Nc4ccc(C)cc4C)ccc23)cc1,.,.,.,-30%,?,.
CCN(c1ccccc1)S(=O)(=O)c1cc(C(=O)Nc2cccc(Cl)c2)ccc1F,23µM*,-10,?,?,?,?
Cc1nnc(NCc2ccco2)c2ccccc12,-2%,-6,0%,-17%,-16%,0%
Cc1ccccc1CNC(=O)c1nn(-c2ccccc2F)nc1CO,.,.,.,-1%,-3%,.
O=C(NC1CCCN(Cc2ccc(Cl)cc2)C1)c1cnc2ccccn2c1=O (stereo unspecified),?,2,-6%,?,18µM*,-17%
OCC[C@@H]1C[C@H](O)[C@@H](O)[C@]2(OCc3cc(Cl)ccc32)O1,.,8,8%,1%,0%,20%
Cc1ccc(S(=O)(=O)N2CCN(C(=O)c3cc4c(s3)CCCC4)CC2)cc1,6%,4,0%,?,16µM*,4%
O=C(NCc1ccccc1F)c1cccc(NC(=O)N2CCSc3ncccc32)c1,.,.,.,23µM*,?,.
CCOC(=O)C1CCCN(S(=O)(=O)c2ccc3[nH]c(=O)oc3c2)C1 (stereo unspecified),.,.,.,-27%,?,.
O=C1C2C(c3ccccc3)CC=CC2[C@H](c2ccc(C(F)(F)F)cc2)N1Cc1ccccc1 (stereo partly specified),?,-18,?,18µM*,?,?
O=C1C=C(N2CCOCC2)c2cccc3cccc1c23,.,-8,-15%,-27%,15µM*,-11%
COc1ccc(Nc2nnc(SCC(=O)N3CCCC3)s2)cc1,16%,-7,-3%,?,?,6%
CN(C)CCCn1cnc2c(c1=N)C(c1ccccc1)c1ccc3ccccc3c1O2 (stereo unspecified),?,-10,?,6.5µM*,?,?
O=C(NCC1CCN(Cc2ccc(F)cc2)CC1)C1CCCN(c2ncnc3c2nc2n3CCCCC2)C1 (stereo unspecified),-19%,?,-11%,?,?,-1%
CC1(C(=O)NCCc2ccccc2)Cc2c(-c3cccc(C(F)(F)F)c3)ccnc2O1 (stereo unspecified),.,56,?,?,?,?
CC(C)C[C@H]1CN(CCCC[C@@H]2CNC(=O)C(=O)N2Cc2ccccc2)C(=O)C(=O)N1CCc1ccccc1,.,-16,15%,-3%,?,6%
COc1ccc(OC)c(CN2CCN(C(=O)c3ccc(S(=O)(=O)N4CCCCCC4)cc3)CC2)c1,.,?,-8%,?,21µM*,-9%
CCOC(=O)c1c(C)oc2c1c(C(c1ccccc1)N1CCOCC1)c(O)c1ccccc12 (stereo unspecified),?,-71*,0%,?,18µM*,0%
C=CCN1C(=O)/C(=C2\SC(N3CCOCC3)=NC2=O)c2cc(Br)ccc21,?,16,15%,23µM*,?,8%
O=C(Nc1cccc2ncccc12)C12CC3CC(CC(C3)C1)C2,-22%,-2,-8%,-10%,?,-12%
Cc1cccc(/C=N/NC(=O)c2cc(-c3cccnc3)nc3ccccc23)c1,4%,47,10%,0%,-3%,20%
COCOCCn1cc(CN2CCS(=O)(=O)N(Cc3ccc(-c4cccc(CO)c4)cc3)C(CC(C)C)C2=O)nn1 (stereo unspecified),.,7,6%,?,?,9%
SMILES,ELG1 repair inh,IL1B secr inh,HT1080NT lethal,TDP1 cell CPT,DT40 TDP1 no CPT,HT1080 IDH1KD tx
O=C(c1ccccc1C(=O)N1CCN(c2ccccc2F)CC1)N1CCN(c2ccccc2F)CC1,?,18,-6%,18µM*,?,-3%
COc1ccccc1OCCn1c(=O)sc2ccccc21,23%,-11,3%,-27%,-9%,-12%
Cc1cc(C)c(C(=O)/C=C/c2ccc(C(C)C)cc2)c(=O)[nH]1,21µM*,-117*,-21%,23µM*,16µM*,16µM*
CCOc1ccc(N(Cc2ccc(OC)c(OC)c2)C(=O)c2ccco2)cc1,-2%,6,-11%,?,18µM*,-1%
COc1ccc(OC)c(C(C)NC(=O)c2ccco2)c1 (stereo unspecified),-27%,7,?,23µM*,?,-28%
Cc1c(NC(=O)COC(=O)C2(c3ccc(F)cc3)CCCC2)c(=O)n(-c2ccccc2)n1C,-7%,29,15%,-24%,?,22%
N#Cc1c(N)oc(-c2ccc3c(c2)OCO3)c1-c1ccc2c(c1)OCO2,3%,-61*,2%,0%,-7%,4%
CCc1ccc(C=O)cc1,.,.,.,0%,0%,.
CCCCC(=O)NC(c1ccc(C(C)C)cc1)c1ccc2cccnc2c1O (stereo unspecified),?,120,?,5.8µM*,3.3µM*,?
CCCN(CC(=O)Nc1ccccc1OC)C(=O)Cc1ccc2c(c1)CCC2,0%,1,-4%,18µM*,?,0%
Cc1c(O)ccc(C(=O)CN2CCN(Cc3ccccc3)CC2)c1O,0%,3,-1%,-12%,-9%,0%
Cc1ccc(C)c(Oc2cc(NC(=O)CCCn3nc(C)c([N+](=O)[O-])c3C)cc([N+](=O)[O-])c2)c1,?,?,16µM*,?,?,?
O=C1S/C(=C/c2ccccc2)C(=O)N1CC(O)Cn1c2ccccc2c2ccccc21 (stereo unspecified),-8%,-14,-9%,23µM*,23µM*,0%
Cc1ccc(N2CCN(C(C(=O)Nc3c(C)cccc3C)c3cccc(F)c3)CC2)cc1 (stereo unspecified),.,0,24%,?,?,17%
O=C(Cc1csc(NC(=O)Nc2cccc(Cl)c2)n1)NCc1cccnc1,-29%,?,4%,-23%,?,4%
Cc1cc(C)c2nc3sc(C(=O)N4CCOCC4)c(N)c3cc2c1,?,61,0.21µM*,0.58µM*,0.21µM*,0.052µM*
O=[N+]([O-])c1ccc2c(c1)C(N1CCOCC1)/C(=C/COc1ccc(F)cc1)O2 (stereo unspecified),?,?,1%,-30%,?,-2%
O=C(NCc1cccc(C(F)(F)F)c1)c1[nH]c(C(F)(F)F)nc1-c1ccccc1,.,34,?,?,?,?
COCCn1c(=O)c(-c2ccc(OC)cc2)nc2cnc(Nc3cccc(OC)c3)nc21,.,.,.,4%,-19%,.

# Assay outcomes (PubChem)
